# Results taken from the OligoGym collection.
# Biological target: SLC2A8
# Experiment: pooled miR-30 sensor sort-seq; sequence = guide strand
# Settings: shRNA
# Further: reference of the scale not given here.
row,Sequence,sensor-assay potency score (higher = more potent)
1,TAGCTGCACACAGGAGCCGAGC,-1.45
2,AAAAGGACACTGAAGATGCAGA,-0.924
3,ATCTCTGACATGAGGAGCCAGG,-1.73
4,TTAGCTGCACACAGGAGCCGAG,-0.983
5,ATTAGCTGCACACAGGAGCCGA,-0.991
6,TGAACACCATGACCACACCTGA,-0.865
7,TTGGTGAGGACGCAGATGCCTG,-1.08
8,TTTAGTTTCAGGGACACAGAAC,-0.989
9,TGAGTCAGCAGGAAGCGCGGGG,-0.717
10,TTTGTTCCAGAGTCTTTCCTTT,0.354
11,TCTGCATAGAACATGACGGCGT,-0.336
12,ATTTCGGAGATGTAGACCGGGG,-0.598

# Biological target: SLC30A10
# Experiment: as above
# Settings: shRNA
row,Sequence,sensor-assay potency score (higher = more potent)
1,TTAGCTAGAAGTTCTAATCAGT,0.384
2,TTTTGGGACCATCTGTAGCAGA,-0.988
3,TCTTTGAACACTGTATCCGCAG,-0.212
4,TCTGAGAATATTTTCTACCTTA,-0.0606
5,TTAGAAACAAGAACTTCTTTGA,0.415
6,TAAGCTATGATCTCACCTGAGC,-0.73
7,TTTGTTAAGACTTTGTCCGTGG,0.766
8,TTAAGCTATGATCTCACCTGAG,-0.235
9,TTAAGCATTTGAAACATTCTAT,0.231
10,TTTTGTTAAGACTTTGTCCGTG,0.41
11,TAACACTGCCAGTTACACGGGT,-0.383
12,ATTTGAAACATTCTATAGCTGC,-0.495
